Experimental data: PubChem BioAssay AID624304 (Sanford-Burnham Center for Chemical Genomics, 2012)
Screen size: about 360,000 compounds; about 1,800 (0.5%) were called active.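 How the source made its calls: active means interference check ratio from 0.5 to 1.5 plus GFP to RFP signal ratio inhibition reaching or exceeding a fixed threshold (cut at about 30% in these data, passing the limit was not always enough); inactive means the rest.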 What follows is part of a selection rich in actives, with near analogues and random picks from the rest.

Test: suppressors of acrylamide-induced Pgst-4::GFP reporter in worms, primary screen, SKN-1 inhibitor project, whole organism, uHTS, GFP/RFP fluorescence ratio, strain VP596 (AID 624304)
Conditions: C. elegans VP596 Pgst-4::GFP/RFP ratio, 24 h, at 21.8 µM, hits give high values
For `C/C(=N\NC(=O)OC(C)(C)C)c1ccc[nH]1`, the inhibition was 10.7% (inactive).
With `COc1ccccc1N(CCOc1ccccc1)S(=O)(=O)c1ccccc1` the inhibition was 3.24% (inactive).
In the case of `CCCOc1ccc(-c2c(C(=O)N/N=C/c3ccco3)nnn2-c2nonc2N)cc1`, the inhibition is reported as 3.6% (inactive).
With `O=S(=O)(c1ccc(F)cc1)N1CC=C(c2ccccc2)CC1` the inhibition was 0.877% (inactive).
In the case of `FC(F)(F)c1ccc(-c2cccc3c2C2CC3CCN2Cc2ccccc2)cc1` (stereo not given), the inhibition is reported as 7.81% (inactive).
For `Cc1cccc(C(=O)Nc2ccc(C(=O)/C=C/c3cccs3)cc2)c1`, the inhibition was 46.6% (active).
In the case of `CCCC(=O)N1CCC1(C)C(=O)NCc1ccc(C(C)C)cc1` (stereo not given), the inhibition is reported as 14.8% (inactive).
For `CC(C)(CNCC(O)c1ccccc1)N1CCOCC1` (stereo not given), the inhibition was -7.82% (inactive).
In the case of `CC/C(=C\c1ccc(Cl)cc1)c1ccncc1`, the inhibition is reported as 57.3% (active).
In the case of `CC1(C)N=C(N)NC(Nc2ccc(Cl)cc2)=N1`, the inhibition is reported as 9.6% (inactive).
In the case of `CC1Cc2ccccc2N1S(=O)(=O)c1cccc(C(=O)OCC(=O)N2CCOCC2)c1` (stereo not given), the inhibition is reported as 17.4% (inactive).
With `C=CC[C@@H](CC(=O)NCCO)C(=O)N[C@H](C)COC(=O)[C@@H](CC=C)CC(=O)OC(C)(C)C` the inhibition was 4% (inactive).
In the case of `c1ccc2c(c1)CCc1snnc1-2`, the inhibition is reported as 11% (inactive).
For `O=C(NC1CCCCCCC1)c1cccs1`, the inhibition was 22.3% (inactive).
In the case of `CC(Oc1ccc(Cl)cc1)C(=O)Nc1ncccn1` (stereo not given), the inhibition is reported as 11.8% (inactive).
In the case of `CCCCOC(=O)Nc1sc2nc(C)cc(C)c2c1-n1cccc1`, the inhibition is reported as -12.8% (inactive).
With `N#Cc1ccc(OCC(=O)Nc2nc(-c3ccccn3)cs2)cc1` the inhibition was 0.752% (inactive).
With `CC1CCCC(C)N1C(=O)CSc1nnnn1C1CCCC1` (stereo not given) the inhibition was -2.05% (inactive).
With `O=C(O)c1cccc2c1C(=O)N(C1CCCC1)C2` the inhibition was -4.43% (inactive).
With `O=C(NCCCN1CCOCC1)C1CCCN(S(=O)(=O)N2CCCCC2)C1` (stereo not given) the inhibition was 6.87% (inactive).
In the case of `CCOc1cc(CO)ccc1OCC(=O)N1CCCCC1`, the inhibition is reported as 7.04% (inactive).
For `Cc1ccc(F)cc1NC(=O)Cc1nn(C)c(=O)c2ccccc12`, the inhibition was 35.7% (active).
With `COc1ccc(C(=O)NCc2ccc(C)cc2)cc1S(=O)(=O)N1CCCC1` the inhibition was 0.996% (inactive).
For `COc1ccc(-c2c(C(C)=O)c(C)nc3sc4c(=O)n(-c5ccc(C)cc5)nnc4c23)cc1`, the inhibition was 12.1% (inactive).
For `c1csc(-c2nc(-c3ccncc3)no2)c1`, the inhibition was 47.4% (active).
In the case of `CCOc1cc2[nH]c(=O)n(CCC(=O)NCc3ccc(OC)cc3)c(=O)c2cc1OCC`, the inhibition is reported as -1.79% (inactive).
In the case of `N#Cc1nc(-c2cccc3ccccc23)oc1N`, the inhibition is reported as 16.8% (inactive).
In the case of `Oc1ccc(-c2nncn2-c2ccccc2)cc1`, the inhibition is reported as 3.4% (inactive).
With `COc1ccc(NC(=O)C2Cc3c(-c4cccc(NC(C)=O)c4)ccnc3O2)cc1OC` (stereo not given) the inhibition was 7.14% (inactive).
In the case of `Cc1ccc(-c2nc(CS(=O)CC(=O)NC3CCCC3)c(C)o2)cc1` (stereo not given), the inhibition is reported as 5.39% (inactive).
In the case of `COc1cccc(C2SCC(=O)N2c2cccc(C)c2)c1OC` (stereo not given), the inhibition is reported as 2.8% (inactive).
With `C=C(C)c1cccc(C(C)(C)NC(=O)N2CCN(c3ncccn3)CC2)c1` the inhibition was 36.7% (active).
In the case of `Cc1nn(-c2ncc(C(F)(F)F)cc2Cl)c(=O)n1-c1ccccc1`, the inhibition is reported as 35.6% (active).
With `Cc1cccc(N2CCN(c3ccc(C(N)=O)cc3[N+](=O)[O-])CC2)c1C` the inhibition was 6.19% (inactive).
With `O=C(CCn1c(=S)[nH]c2ccccc2c1=O)NCCCN1CCCC1=O` the inhibition was 36.5% (active).
For `COC(=O)c1ccc(N(CC(=O)NC2CCCC2)C(=O)CNC(=O)c2ccco2)cc1`, the inhibition was 13.4% (inactive).
In the case of `Cc1ccc2c(=O)oc(N(C)C)nc2c1`, the inhibition is reported as 8.34% (inactive).
For `COc1ccc(Cc2nnc(NC(=O)c3cc(OC)c(OC)c(OC)c3)s2)cc1OC`, the inhibition was -13.7% (inactive).
In the case of `CCN1C(=O)[C@@H]2[C@@H]3CN(S(=O)(=O)c4ccccc4C)[C@@H](c4ccc(Cl)cc4)[C@@H]3C(=O)C[C@@H]2C1=O`, the inhibition is reported as 2.39% (inactive).
For `COc1ccc(N2C(=O)C(CC(=O)Nc3ccc(F)cc3)N(CCc3cccs3)C2=O)cc1` (stereo not given), the inhibition was -3.33% (inactive).
For `NC1=CC(=O)C(=O)c2cccnc21`, the inhibition was 18.3% (inactive).
With `COc1cccc(NC(=O)C(C)Oc2ccccc2)c1` (stereo not given) the inhibition was 51.2% (active).
With `C=CCSc1nsc(NC(=O)Nc2cccc(C(C)=O)c2)n1` the inhibition was 2.8% (inactive).
In the case of `C=CCNc1nc(Nc2ccc(Cl)cc2)nc(OC)n1`, the inhibition is reported as 13.7% (inactive).
In the case of `COc1ccc(-c2nc(CS(=O)CC(=O)NCc3cccnc3)c(C)o2)cc1OC` (stereo not given), the inhibition is reported as 0.495% (inactive).
For `Cc1ccc(-c2nc3c(Cl)cc(C(F)(F)F)cn3c2Cc2cccc(Cl)c2)cc1`, the inhibition was 9.6% (inactive).
For `COc1cc(OC)c(C(=O)NNC(=O)c2ccccc2-n2cccc2)cc1OC`, the inhibition was -9.97% (inactive).
In the case of `CCCCSc1nnc(-c2ccc(C)cc2)o1`, the inhibition is reported as 1.11% (inactive).
With `Fc1ccc(N2N=C(c3cccs3)CC2c2ccco2)c(F)c1` (stereo not given) the inhibition was 12.6% (inactive).
For `CN1CCN(S(=O)(=O)c2ccc(N3CCN(c4ccccc4O)CC3)c([N+](=O)[O-])c2)CC1`, the inhibition was -7.8% (inactive).
In the case of `NC(=O)C1CCN(C2OC(=O)c3ccccc32)CC1` (stereo not given), the inhibition is reported as -35.9% (inactive).
For `S=c1[nH]ccn1-c1ccc(Cl)cc1`, the inhibition was 1.55% (inactive).
With `COc1cc2ccccc2cc1C(=O)Nc1ccncc1` the inhibition was 36.2% (active).
With `Brc1ccc(-c2noc(-c3ccccc3)n2)o1` the inhibition was 53.9% (active).
In the case of `O=C(Nc1ccc(Oc2ccccc2)cc1)c1ccco1`, the inhibition is reported as 38.8% (active).
With `NC(=O)C1CCN(C(=O)c2ccc(C(F)(F)F)cc2)CC1` the inhibition was 1.88% (inactive).
In the case of `COc1cc(N2CCCC2)c(OC)cc1/C=C(/C#N)c1cccc(Br)c1`, the inhibition is reported as 45.8% (active).
With `CC(C)c1nnc(NC(=O)C2CC(=O)N(CCc3ccc(F)cc3)C2)s1` (stereo not given) the inhibition was -6.45% (inactive).
In the case of `CCc1ccc(C(=O)NC(=S)Nc2ccccc2N2CCOCC2)cc1`, the inhibition is reported as 11% (inactive).
With `CCOC(=O)C1=C(C)Nc2sc(C(=O)c3ccc(Br)cc3)c(N)c2C1c1ccc(C(=O)OC)cc1` (stereo not given) the inhibition was 37.2% (active).
In the case of `CC(Sc1nncn1C)C(=O)NCCC1=CCCCC1` (stereo not given), the inhibition is reported as -8.96% (inactive).
In the case of `CCC(=O)Nc1c(C)n[nH]c1C`, the inhibition is reported as -5.42% (inactive).
For `Cc1cc(C)cc(NC(=O)C2CCCN(S(=O)(=O)c3ccc4[nH]c(=O)ccc4c3)C2)c1` (stereo not given), the inhibition was 11.9% (inactive).
In the case of `COc1cccc(CNS(=O)(=O)c2ccc3c(c2)N(C(C)=O)CCS3)c1`, the inhibition is reported as 19.6% (inactive).
In the case of `CC1Cc2ccccc2N1S(=O)(=O)c1cccc(C(=O)NCC(c2ccco2)N2CCCC2)c1` (stereo not given), the inhibition is reported as 4.55% (inactive).
For `Nc1nc(NCCCN2CCOCC2)nc(Nc2ccccc2)c1[N+](=O)[O-]`, the inhibition was 5.52% (inactive).
In the case of `O=C(CCc1ccc(S(=O)(=O)NC2CCCCC2)cc1)NCc1ccccc1`, the inhibition is reported as 3.92% (inactive).
For `Fc1c(F)c(C(F)(F)F)c(F)c(F)c1N1CCN(c2ccc3nnc(C(F)(F)F)n3n2)CC1`, the inhibition was -6.81% (inactive).
With `Cc1nc2ccccc2cc1OCc1ccc(F)cc1` the inhibition was 90.3% (active).
For `COc1ccc(-c2cc(C(=O)n3cnc4ccccc43)c3ccccc3n2)cc1`, the inhibition was 38.1% (active).
In the case of `Fc1ccccc1OCCSc1nc2ccccc2o1`, the inhibition is reported as 36.2% (active).
In the case of `CCOc1cc(C)ccc1OCc1nnc(SCC(=O)Nc2cccc(C(=O)O)c2)n1-c1ccccc1`, the inhibition is reported as -9.28% (inactive).
For `O=C(O)c1cccc(S(=O)(=O)N2CC=C(c3ccccc3)CC2)c1`, the inhibition was -4.6% (inactive).
For `COc1ccc(CC(NC(C)=O)C(=O)NC2CCN(C(=O)C3CC3)CC2)cc1OC` (stereo not given), the inhibition was 7.48% (inactive).
In the case of `CCC1CCCCN1C(=O)CSc1nc2c(c(=O)n(C)c(=O)n2C)n1C` (stereo not given), the inhibition is reported as 10.5% (inactive).
With `O=[N+]([O-])c1ccc2oc(-c3cccc(O)c3)nc2c1` the inhibition was 17% (inactive).
In the case of `COc1cccc(NC(=O)C2CCCN(c3ncnc4c3nc3n4CCCCC3)C2)c1` (stereo not given), the inhibition is reported as 35.4% (active).
In the case of `CCCCC1=CC2=CC(=O)C(C)(OC(=O)CC)C(=O)C2=CN1CCCOC(C)C` (stereo not given), the inhibition is reported as 19.4% (inactive).
In the case of `CCOc1cc2[nH]c(=S)n(CCCN3CCCC3=O)c(=O)c2cc1OCC`, the inhibition is reported as -28.4% (inactive).
With `COc1ccc(NC(=O)C(CC(C)C)NC(=O)C2CCC(C)CC2)cc1` (stereo not given) the inhibition was -11.6% (inactive).
For `CC(=O)N(CN1C(=O)C2C3C=CC(C3)C2C1=O)c1cccc(Cl)c1` (stereo not given), the inhibition was 16.7% (inactive).
With `Cc1ccc(N/C(N)=N/c2nc(C(F)(F)F)cc(C(F)(F)F)n2)cc1` the inhibition was 2.4% (inactive).
With `COCCn1c(=NC(=O)c2ccccc2[N+](=O)[O-])sc2cc(S(C)(=O)=O)ccc21` the inhibition was 0.193% (inactive).
In the case of `CC[n+]1c(C)n(-c2ccccc2)c2ccc(NC(C)=O)cc21`, the inhibition is reported as -12.4% (inactive).
For `Cn1nnc2cc(C(=O)NCCC3=CCCCC3)ccc21`, the inhibition was 35.4% (active).
For `Cn1cc(S(=O)(=O)N2CCN(c3ccc(F)cc3)CC2)c(=O)n(C)c1=O`, the inhibition was 1.81% (inactive).
In the case of `N#Cc1c(C(F)(F)F)cc(-c2ccccc2)nc1SCC(=O)N1CCOCC1`, the inhibition is reported as 2.8% (inactive).
For `O=C(Nc1ccc(Cl)cn1)c1ccccc1-c1ccccc1`, the inhibition was 19.1% (inactive).
For `Cc1ccc(-c2nc3ccc(Br)cn3c2Cc2ccccc2C(F)(F)F)cc1`, the inhibition was 35.2% (active).
With `CCOc1ccc(C(CC(=O)O)NC(=O)COc2ccccc2)cc1` (stereo not given) the inhibition was 0.0857% (inactive).
In the case of `COCCNC(=O)CN(C(=O)CCC(=O)Nc1cc(C)on1)c1ccc(C)cc1C`, the inhibition is reported as -14.7% (inactive).
In the case of `CC1CN(c2cc(=O)n(-c3cccc(Br)c3)c(=O)[nH]2)CC(C)O1` (stereo not given), the inhibition is reported as 5.49% (inactive).
In the case of `CCOC(=O)C1CCCN(C(=O)COc2ccc(N(C)S(=O)(=O)c3ccc(C)cc3)cc2)C1` (stereo not given), the inhibition is reported as -2.11% (inactive).
For `CCCc1cc(=O)n2[nH]c(SCc3ccccc3)nc2n1`, the inhibition was 11.9% (inactive).
For `CCc1nc2c(OCc3ccc(C(=O)OC)cc3)cccn2c1N(C)C(=O)C(C)C`, the inhibition was 7.01% (inactive).
